Experimental data from PubChem BioAssay AID1159580 (chemical genetic matrix, 2015).
In all, about 5,500 compounds went through this assay and about 2,000 (36%) were called active. About 18% were inconclusive and are not listed. Rule as the data show it: active = normalized growth mostly below about 0.91 (no sharp cut-off); inconclusive = no clear call, values can overlap the other calls; inactive = mostly above about 0.92. The list shows a part of the results.

Assay: chemical genetic growth profiling, strain panel (AID 1159580);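 also: tested at 20 µM; growth read once vehicle control cultures reached saturation at 30 °C; 1 = growth at the plate median or of vehicle wells; lower values mean less growth of the strain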
Details: growth OD

Measured: normalized growth

CC(=O)Oc1cc(OC(C)=O)c2c(c1)O[C@H](c1ccc(OC(C)=O)c(OC(C)=O)c1)[C@@H](OC(C)=O)C2
inactive: S. cerevisiae deletion strains, locus YJR066W, strain TOR1, hits give low values 0.934 | S. cerevisiae deletion strains, locus YJR075W, strain HOC1, hits give low values 1.01 | S. cerevisiae deletion strains, locus YKL009W, strain mrt4, hits give low values 1.04 | S. cerevisiae deletion strains, locus YKL068W, hits give low values 0.987 | S. cerevisiae deletion strains, locus YKL085W, strain MDH1 (second series), hits give low values 0.983 | S. cerevisiae deletion strains, locus YKL085W, strain MDH1, hits give low values 0.983 | S. cerevisiae deletion strains, locus YKL160W, strain elf1, hits give low values 1 | S. cerevisiae deletion strains, locus YKL190W, strain CNB1, hits give low values 0.997 | S. cerevisiae deletion strains, locus YKR001C, strain vps1, hits give low values 0.97 | S. cerevisiae deletion strains, locus YKR026C, strain gcn3, hits give low values 0.972 | S. cerevisiae deletion strains, locus YKR091W, strain srl3, hits give low values 1 | S. cerevisiae deletion strains, locus YLL001W, strain dnm1, hits give low values 0.992 | S. cerevisiae deletion strains, locus YLL026W, hits give low values 0.995 | S. cerevisiae deletion strains, locus YLL041C, strain sdh2, hits give low values 0.997 | S. cerevisiae deletion strains, locus YLR027C, strain aat2, hits give low values 1.02 | S. cerevisiae deletion strains, locus YLR039C, strain RIC1, hits give low values 1.04 | S. cerevisiae deletion strains, locus YLR058C, strain SHM2, hits give low values 1 | S. cerevisiae deletion strains, locus YLR102C, strain apc9, hits give low values 0.986 | S. cerevisiae deletion strains, locus YLR113W, strain HOG1, hits give low values 0.966 | S. cerevisiae deletion strains, locus YLR221C, strain rsa3, hits give low values 1.01 | S. cerevisiae deletion strains, locus YLR258W, strain gsy2, hits give low values 1 | S. cerevisiae deletion strains, locus YLR262C, strain YPT6 (second series), hits give low values 0.998 | S. cerevisiae deletion strains, locus YLR262C, strain YPT6, hits give low values 1.09 | S. cerevisiae deletion strains, locus YLR268W, strain sec22, hits give low values 0.958 | S. cerevisiae deletion strains, locus YLR320W, strain mms22, hits give low values 0.977 | S. cerevisiae deletion strains, locus YLR330W, strain CHS5, hits give low values 0.995 | S. cerevisiae deletion strains, locus YLR342W, strain FKS1 (second series), hits give low values 0.979 | S. cerevisiae deletion strains, locus YLR342W, strain FKS1, hits give low values 0.994 | S. cerevisiae deletion strains, locus YLR357W, strain rsc2, hits give low values 0.992 | S. cerevisiae deletion strains, locus YLR370C, strain arc18, hits give low values 1.01 | S. cerevisiae deletion strains, locus YLR371W, strain rom2, hits give low values 0.959 | S. cerevisiae deletion strains, locus YLR384C, strain iki3, hits give low values 1 | S. cerevisiae deletion strains, locus YLR418C, strain cdc73, hits give low values 1.03 | S. cerevisiae deletion strains, locus YML016C, strain PPZ1, hits give low values 0.978 | S. cerevisiae deletion strains, locus YML032C, strain rad52, hits give low values 1.01 | S. cerevisiae deletion strains, locus YML120C, strain ndi1, hits give low values 1.01 | S. cerevisiae deletion strains, locus YML124C, strain tub3, hits give low values 0.981 | S. cerevisiae deletion strains, locus YMR058W, strain fet3, hits give low values 1 | S. cerevisiae deletion strains, locus YMR078C, strain ctf18, hits give low values 0.964 | S. cerevisiae deletion strains, locus YMR125W, strain sto1, hits give low values 0.996 | S. cerevisiae deletion strains, locus YMR129W, hits give low values 1 | S. cerevisiae deletion strains, locus YMR205C, strain PFK2, hits give low values 0.972 | S. cerevisiae deletion strains, locus YMR223W, strain ubp8, hits give low values 1 | S. cerevisiae deletion strains, locus YMR231W, strain pep5, hits give low values 1 | S. cerevisiae deletion strains, locus YMR307W, strain GAS1, hits give low values 1.1 | S. cerevisiae deletion strains, locus YNL067W, strain RPL9B, hits give low values 1 | S. cerevisiae deletion strains, locus YNL071W, strain lat1, hits give low values 1.01 | S. cerevisiae deletion strains, locus YNL153C, strain GIM3, hits give low values 1 | S. cerevisiae deletion strains, locus YNL183C, strain NPR1, hits give low values 0.904 | S. cerevisiae deletion strains, locus YNL209W, strain ssb2, hits give low values 1 | S. cerevisiae deletion strains, locus YNL233W, strain BNI4, hits give low values 0.983 | S. cerevisiae deletion strains, locus YNL248C, strain rpa49, hits give low values 1.01 | S. cerevisiae deletion strains, locus YNL250W, strain rad50, hits give low values 0.977 | S. cerevisiae deletion strains, locus YNL271C, strain bni1, hits give low values 0.975 | S. cerevisiae deletion strains, locus YNL298W, strain CLA4, hits give low values 0.979 | S. cerevisiae deletion strains, locus YNL307C, strain MCK1, hits give low values 0.98 | S. cerevisiae deletion strains, locus YNL322C, strain KRE1 (second series), hits give low values 0.997 | S. cerevisiae deletion strains, locus YNL322C, strain KRE1, hits give low values 0.998 | S. cerevisiae deletion strains, locus YNR049C, strain mso1, hits give low values 0.995 | S. cerevisiae deletion strains, locus YNR052C, strain pop2, hits give low values 0.981 | S. cerevisiae deletion strains, locus YOL012C, strain htz1 0.674 | S. cerevisiae deletion strains, locus YOL147C, strain pex11, hits give low values 1 | S. cerevisiae deletion strains, locus YOR001W, strain rrp6, hits give low values 0.997 | S. cerevisiae deletion strains, locus YOR061W, strain CKA2, hits give low values 0.977 | S. cerevisiae deletion strains, locus YOR069W, strain VPS5, hits give low values 0.989 | S. cerevisiae deletion strains, locus YOR070C, strain gyp1, hits give low values 1 | S. cerevisiae deletion strains, locus YOR080W, strain dia2, hits give low values 0.998 | S. cerevisiae deletion strains, locus YOR083W, strain WHI5, hits give low values 1.01 | S. cerevisiae deletion strains, locus YOR106W, strain vam3, hits give low values 1 | S. cerevisiae deletion strains, locus YOR136W, strain idh2, hits give low values 0.965 | S. cerevisiae deletion strains, locus YOR144C, strain elg1, hits give low values 0.982 | S. cerevisiae deletion strains, locus YOR184W, strain ser1, hits give low values 0.986 | S. cerevisiae deletion strains, locus YOR231W, strain MKK1, hits give low values 0.974 | S. cerevisiae deletion strains, locus YOR265W, strain rbl2, hits give low values 1 | S. cerevisiae deletion strains, locus YOR270C, strain vph1, hits give low values 0.988 | S. cerevisiae deletion strains, locus YOR290C, strain snf2, hits give low values 0.961 | S. cerevisiae deletion strains, locus YOR316C, strain cot1, hits give low values 0.986 | S. cerevisiae deletion strains, locus YPL051W, strain arl3, hits give low values 1.01 | S. cerevisiae deletion strains, locus YPL055C, strain LGE1, hits give low values 0.999 | S. cerevisiae deletion strains, locus YPL078C, strain atp4, hits give low values 1.02 | S. cerevisiae deletion strains, locus YPL106C, strain sse1, hits give low values 0.996 | S. cerevisiae deletion strains, locus YPL240C, strain hsp82, hits give low values 0.992 | S. cerevisiae deletion strains, locus YPL241C, strain CIN2, hits give low values 0.999 | S. cerevisiae deletion strains, locus YPL256C, strain CLN2, hits give low values 0.974 | S. cerevisiae deletion strains, locus YPR119W, strain clb2, hits give low values 0.979 | S. cerevisiae deletion strains, locus YPR141C, strain kar3, hits give low values 0.981 | S. cerevisiae deletion strains, locus YPR163C, strain tif3, hits give low values 0.994 | S. cerevisiae deletion strains, locus YPR167C, strain met16, hits give low values 0.978 | S. cerevisiae deletion strains, strain wtn01, hits give low values 0.951 | S. cerevisiae strains, strain wild type, hits give low values 0.993
